# Shown is part of a subset that was picked to be rich in hits.
# GIRK2 activator: Activates human GIRK2-containing potassium channels | activation (% efficacy), % for hits at 37.5 µM | HEK293 GIRK2/NPY4 cells, thallium flux fluorescence | 34,000 tested, under 10 active | P48051;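 active = primary screen hit, no activity in plain HEK293 cells, and in GIRK2-only cells above 5% efficacy rising with concentration; inactive = the rest, including fluorescent compounds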;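 note: efficacy is normalized control-subtracted fluorescence 15 s after thallium addition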
# Target sequence (P48051 whole entry, looked up): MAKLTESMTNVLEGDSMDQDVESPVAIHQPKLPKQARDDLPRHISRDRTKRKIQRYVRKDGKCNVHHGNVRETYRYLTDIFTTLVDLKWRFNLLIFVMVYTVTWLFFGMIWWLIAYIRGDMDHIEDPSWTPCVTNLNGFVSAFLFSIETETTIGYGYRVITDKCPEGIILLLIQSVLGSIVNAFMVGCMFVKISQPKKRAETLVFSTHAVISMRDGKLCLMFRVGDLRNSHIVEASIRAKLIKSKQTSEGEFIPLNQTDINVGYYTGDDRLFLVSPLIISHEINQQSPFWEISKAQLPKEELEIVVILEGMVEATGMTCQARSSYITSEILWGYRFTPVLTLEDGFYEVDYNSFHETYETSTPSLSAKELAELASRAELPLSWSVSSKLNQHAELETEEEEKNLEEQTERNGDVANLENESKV
# GluA2 TARP mod: modulators of AMPA receptor GluA2-stargazin complexes; hit rate 3.5% among 40,000; calls only at 30 µM; O88602+P19491; HEK293 GluA2+stargazin, membrane potential dye (FDSS), glutamate EC50; hits were called plate by plate, in both directions;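 active = any of four per-well response measures lying three or more SD from its plate-wide compound average, in either direction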
# Active calls of the source: *; i = inactive; / = no result shown; + = active, no number; ! = a repeat was not active.
SMILES,GIRK2 activator,GluA2 TARP mod
COc1cc(/C=C2\Oc3cc(OC(=O)c4c(OC)cccc4OC)ccc3C2=O)cc(OC)c1OC,/,i
COc1ccc(NC(=O)c2ccc(CNS(=O)(=O)c3cccc(Cl)c3)cc2)cc1,/,i
O=C(NCc1cccc2ccccc12)NCC1CCN(C(=O)COc2ccccc2)CC1,i,+
CCOc1ccc2nc(N(Cc3ccncc3)C(=O)/C=C/c3cccc([N+](=O)[O-])c3)sc2c1,i,i
Cc1cc2nc(NC(=O)c3ccc(S(=O)(=O)C(C)C)cc3)sc2cc1C,i,i
CCCS(=O)(=O)N1CCN(c2ccc3nnc(C4CC4)n3n2)CC1,i,i
COc1ccccc1CNC(=O)Cn1nc(-c2cc(OC)c(OC)c(OC)c2)ccc1=O,i,i
COc1ccccc1NC(=O)N1CCN(c2ccc3nnc(-c4ccco4)n3n2)CC1,i,i
CCCOc1ccc(S(=O)(=O)Nc2ccc3c(c2)NC(=O)C(C)(C)CO3)cc1,/,+
C=CCn1c(N/N=C/c2cccc(OC)c2O)nc2c1c(=O)n(C)c(=O)n2C,/,+
COc1ccc(CC(=O)NCC(c2cccc3ccccc23)N2CCOCC2)cc1 (stereo not given),i,i
Cc1cc(-c2nnc(NC(=O)c3ccc4ncsc4c3)o2)n(C)n1,i,/
CC(=O)N1CCc2c(sc(NC(=O)c3cc(C)n(C)n3)c2-c2nc3ccccc3s2)C1,i,+
COC(=O)c1ccc2c(=O)n(CCC(=O)NCCCN3CCOCC3)c(=S)[nH]c2c1,i,+
CCOC(=O)N1CCN(C(=O)c2ccc3c(=O)n4c(nc3c2)SCCC4)CC1,i,i
Cc1c(C)n2c3c(=O)n(CC(N)=O)c(=O)n(C)c3nc2n1CC(C)C,i,i
CSc1nn(CC(=O)Nc2cccc(C)c2C)c(N)c1S(C)(=O)=O,i,+
Cc1ccc(C)c(Cn2nc(-c3ccc(Cl)cc3)ccc2=O)c1,i,i
CCC(O)c1nc2ccccc2n1CCOc1ccccc1 (stereo not given),/,+
CC(=O)NCCc1nc2ccccc2n1CCCOc1cc(C)ccc1C(C)C,i,+
COc1cccc(N2CC(c3nc4ccccc4n3CC(O)COc3ccc(C)cc3)CC2=O)c1 (stereo not given),i,i
O=C(NCC1(c2ccc(F)cc2)CC1)c1ccc(Cl)cc1Cl,i,i
COc1ccc(C(=O)C2C(=O)N(c3ccccc3)N=C2C)c(OC)c1 (stereo not given),i,+
Cc1cc(C(=O)Nc2ccc3c(c2)CN(C(=O)c2ccco2)CC3)no1,i,i
O=C(NCC(c1ccco1)N1CCOCC1)C1CC=CCC1 (stereo not given),i,+
SMILES,GIRK2 activator,GluA2 TARP mod
COc1cccc(NC(=O)N(Cc2cccn2C)C2CC2)c1OC,i,/
COc1ccc(S(=O)(=O)CC(=O)Nc2cccc(Br)c2)cc1,i,+
COc1ccc(C(CNC(=O)C(=O)Nc2ccccc2[N+](=O)[O-])N2CCOCC2)cc1 (stereo not given),i,/
Cc1nc(NCCNC(=O)Nc2ccc(Cl)c(C(F)(F)F)c2)cc(-n2cccn2)n1,i,+
COc1ccc(S(=O)(=O)c2cnc(SCC(=O)Nc3ccc(Cl)cc3)[nH]c2=O)cc1,i,i
Cc1c(Cl)ccc2sc(NCCCN(C)C)nc12,i,i
COCCN1CCC(CNC(=O)C(=O)NCc2cccs2)CC1,i,+
CCOC(=O)c1csc(NC(=O)c2ccc(=O)n(Cc3cccc(F)c3)n2)n1,i,+
COC(=O)c1ccc2c(=O)n(CCN3CCCCC3)c(=S)[nH]c2c1,i,i
Cc1nn(C2CCS(=O)(=O)C2)c2nc(-c3ccco3)cc(C(=O)NCc3c(F)cccc3F)c12 (stereo not given),i,i
CCCn1c(-c2ccc(OC)cc2)nc2c(c(=O)c3ccccc3n2C)c1=O,/,i
COc1cc(-c2noc(CSc3ccc(-c4ccccc4)nn3)n2)cc(OC)c1OC,i,i
O=S(=O)(Cc1ccccc1)NCC(c1ccco1)N1CCOCC1 (stereo not given),i,i
O=C(c1cccc(F)c1)N(CCCn1ccnc1)c1nc2c(F)cccc2s1,i,+
O=C(CSc1ccc(F)cc1)NCC1CCN(C(=O)c2ccccc2F)CC1,i,+
COc1nn(C)cc1-c1nnc(SCC(=O)Nc2cccc(C)c2C)n1C,i,i
O=C(Nc1c2c(nn1-c1ccccc1)CS(=O)(=O)C2)C(=O)N1CCCC1,i,+
O=C(C1=COCCO1)N(CCN1CCOCC1)c1nc2c(F)cccc2s1,i,+
CN1CCN(c2nnnc3c2cnn3-c2ccccc2)CC1,i,i
CCC(=O)OCCN1C(=O)c2cccc3c(N4CCCCC4)ccc(c23)C1=O,/,+
COc1ccc(-n2ccnc(SCC(=O)Nc3c(C)cc(C)cc3C)c2=O)cc1,/,i

# Compound activity from PubChem BioAssay.
